40 compounds from PubChem BioAssay (Tox21) can be followed below.

SMILES strings stand for the structures. Results filed as inconclusive are left out. Entries that show only a call come without a potency. A number with no mark means an inactive call. Active and inactive are the calls of the source. Calls follow the shape of the full dose curve.
Potency is read from the fitted curve at half-maximal effect.

The nature of the test: p53 small molecule agonists, cell-based qHTS assay with rat liver microsomes: qHTS cell viability counter screen (AID 1963580). Also: nearly all actives have a fitted effect of over 45% in size. The settings on record: p53RE-bla HCT-116 + rat microsomes, ATP viability, 16 h; series mostly up to 66 µM. An excerpt: National Center for Advancing Translational Sciences [NCATS]
Division of Preclinical Innovation [DPI]
U.S. Environmental Protection Agency [EPA]
National Institutes of Environmental Health Sciences [NIEHS]
National Toxicology Program [NTP]
U.S. Food and Drug Administration [FDA]
p53, a tumor suppressor protein, is activated following cellular insult, including DNA damage and other cellular stresses. The activation of p53 regulates cell fate by inducing DNA repair, cell cycle arrest, apoptosis, or cellular senescence. The activation of p53, therefore, is a good indicator of DNA damage and other cellular stresses. The CellSensor p53RE-bla HCT-116 cell line contains a stably integrated beta-lactamase reporter gene under control of the p53 response elements. The activation of the reporter gene under culture conditions can be detected by fluorescence intensity. This cell line was used to screen the Tox21 10K compound library in the condition of presence of rat liver microsomes and to identify agonists that activate the p53 signaling pathway after in vitro metabolic activation (Ooka et al., Archive of Toxicology 96:1975-1987, 2022). The cytotoxicity of the Tox21 compound library against the p53 RE-bla HCT-116 cell line was tested in parallel by measuring the intra cellular ATP content in the same wells.
Tox21 Assay Protocol Summary:
The p53RE-bla cells were dispensed at 4,000cells/3ul/well in 1536-well black-clear bottom plates. After the assay plates were incubated at 37 C, 5% CO2 incubator for 5 hours, 23 nL of compounds dissolved in DMSO, positive controls or DMSO only was transferred to the assay plate. Following compound addition, 3 uL of rat liver microsomes (Molecular Toxicology, Boone, NC) at final concentration of 0.5 mg/mL and 1uL of B-Nicotinamide adenine dinucleotide 2'-phosphate (NADPH) at final concentration of 0.5 mg/mL were transferred to the assay plate. The plates were incubated at 37 C for 16 hours. 1 uL of LiveBLAzer detection mixture was added to each well and the plates were incubated at room temperature in the dark for 2 h. Fluorescence intensity at 460 and 530 nm emission and 405 nm excitation were measured by an Envision plate reader. For cell viability readout that measures cytotoxicity, 4 ul/well of CellTiter-Glo reagent was added into the assay plates using a Flying Reagent Dispenser. After 30 min incubation at room temperature, the luminescence intensity in the plates was measured using a ViewLux plate reader.
(Quantitative high-throughput screening tests each substance at several concentrations.)
As to `CCO[Si](C)(CCCOCC1CO1)OCC` (stereo not given), the Potency result was “inactive”.
Same read-out and setting: the entry for `N#Cc1cscn1` is “inactive”; for `OC[C@H](Cc1cccc(O)c1)[C@H](CO)Cc1cccc(O)c1` it is “inactive”; for `CCCCCCCC1CCCC1=O` (stereo not given) it is “inactive”.
On the same count and under the same terms, the entry for `CCCCCCC(O)CCOC(C)=O` (stereo not given) is “inactive”; for `N=C1N=C(N)c2ccccc21` it is “inactive”.
For `Cc1nc2ccccc2n1Cc1ccc(Cl)cc1`, the Potency result is “inactive”.
On to `CN(C)CCOC1=Cc2ccccc2Sc2ccc(Cl)cc21`, for which the Potency result was “inactive”.
The same measure, in the same setting: the entry for `CCC(=O)Oc1ccc2c(c1)CC[C@@H]1[C@@H]2CC[C@@]2(C)[C@H]1C[C@@H](OC(=O)CC)[C@@H]2OC(=O)CC` is “inactive”.
Still for that read-out and setting: the figure for `Cc1oc(-c2ccccc2)nc1CCOc1ccc(C[C@H](Nc2ccccc2C(=O)c2ccccc2)C(=O)O)cc1` is 45.8 µM (active); for `COc1ccc(-n2nc(C(F)F)cc2-c2ccc(S(C)=O)cc2)cc1` (stereo not given) it is “inactive”.
Same read-out and setting: the entry for `CC1OC(=O)C(C)OC1=O` (stereo not given) is “inactive”; for `CC1(C)CCC(C)(C)c2cc(NC(=O)c3ccc(C(=O)O)cc3)ccc21` it is “inactive”.
With `O=C=Nc1cccc(C(F)(F)F)c1`, the Potency entry is “inactive”.
For the compound `Nc1ccn([C@@H]2O[C@H](CO)[C@@H](O)C2(F)F)c(=O)n1`, the Potency result is “inactive”.
Same read-out and setting: the entry for `COc1cc(S(=O)(=O)O)c(C)cc1N=Nc1c(O)ccc2cc(S(=O)(=O)O)ccc12` is “inactive”; for `CC(C)(O)CCC(C)(C)O` it is “inactive”; for `O=CC(=O)c1ccccc1` it is “inactive”.
As to `NC(Cc1ccc(Cl)cc1)C(=O)O` (stereo not given), the activity change, negative = cytotoxicity was -0.306% [at 0.249 µM].
Take `O=C1OC(=O)C2CCCCC12` (stereo not given): the Potency entry was “inactive”.
Take `Cc1cc(NS(=O)(=O)c2ccc(N)cc2)nc(C)n1`: the Potency entry is “inactive”.
For the compound `NC[C@H]1O[C@H](O[C@H]2[C@H](O[C@@H]3O[C@H](CO)[C@@H](O)[C@H]3O)C(O)[C@H](N)C[C@@H]2N)[C@H](N)[C@@H](O)[C@@H]1O` (stereo not given in full), the activity change, negative = cytotoxicity is 1.61% [at 5.99 µM].
In the case of `c1ccc(CNCCNCc2ccccc2)cc1`, the Potency entry was “inactive”.
Same read-out and setting: the entry for `O=c1c(O)c(O)c1=O` is “inactive”; for `COc1ccccc1N1CCN(CCCCNC(=O)c2ccc(-c3ccc(C(C)=O)cc3)cc2)CC1` it is “inactive”.
Still for that read-out and setting: the entry for `COc1ccc(C)cc1[N+](=O)[O-]` is “inactive”; for `CNC(=O)c1cnn(-c2nc(N)c3ncn([C@@H]4O[C@H](CO)[C@@H](O)[C@H]4O)c3n2)c1` it is “inactive”.
Still for that read-out and setting: the entry for `C/C=C/C=C/COC(=O)C(C)C` is “inactive”.
As to `CC=C(Cl)Cl`, the Potency entry is “inactive”.
On the same count and under the same terms, the entry for `CCOC(=O)CC1(C)OCC(C)O1` (stereo not given) is “inactive”; for `Cn1cnc2ncnc(N)c21` it is “inactive”.
Still for that read-out and setting: the entry for `CCCCOCCOC(=O)COc1cc(Cl)c(Cl)cc1Cl` is “inactive”; for `Cc1cccc(C(C)(C)C)c1O` it is “inactive”.
Still for that read-out and setting: the entry for `Cc1ccc2nc(N)[nH]c(=O)c2c1Sc1ccncc1` is “inactive”; for `OCCNCc1ccccc1` it is “inactive”.
Turning to `O=C1NCN(c2ccccc2)C12CCN(CCCC(c1ccc(F)cc1)c1ccc(F)cc1)CC2`, the Potency entry was “inactive”.
In the case of `C=CC(C)(C)O`, the Potency entry is “inactive”.
The same measure, in the same setting: the entry for `BrC(Br)C(Br)Br` is “inactive”.
Same read-out and setting: the entry for `O=C1CCCCO1` is “inactive”.
Same read-out and setting: the entry for `Cc1cccc2sc(N)nc12` is “inactive”.
